Assay outcomes from PubChem BioAssay.
Rows were chosen to be rich in hits. Some 5.7% of all compounds tested hit in one or more screens of this group.
GLP-1R agonist – agonists of human GLP-1 receptor | HEK293 GLP-1R CRE-luciferase, luminescence, 4-6 h; cells express a hypersensitive GLP-1R form | 380,000 compounds, 0.007% hits | Potency, µM (highest dose often 45.6 µM), for the others: at the top dose activation, most hits filed as activators; also: potency is read from the fitted curve at half-maximal effect; % of control where 0% means no effect
ClpP mod – qHTS Assay for Activators of ClpP; Potency, µM (titrated, usually from 57.5 µM), for the others: at the top dose activity change, negative = active; purified B. subtilis ClpP, FRET peptide cleavage, 20 min; 340,000 compounds, 1.9% hits; ATP-dependent Clp protease proteolytic subunit (Bacillus subtilis (strain 168)), P80244; active = well fitted falling curve with a large enough effect; inconclusive = small, poorly fitted or top-dose-only effect; inactive = no such curve, though single readings can be large or run the other way; also: potency is read from the fitted curve at half-maximal effect; the source files actives as falling curves though it sought activators and does not explain the sign; nearly all actives have a fitted effect of over 65% in size
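Purified B. subtilis ClpP, 10 microg/mL final in Tris/HCl pH8 with KCl, BSA, glycerol and Tween-20, cleaved an Abz/nitrotyrosine-quenched decapeptide. Fluorescence (ex 320, em 430) was read at 0 and 20 min at room temperature. Delta was normalized to 5.8 microM ADEP and DMSO/no-enzyme controls.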
HEK293 tox – cytotoxicity in counter-screen for GLP-1R inverse agonists | HEK293 cAMP-luciferase reporter cells, luminescence, 24 h | Potency, µM (series often up to 38.3 µM), for inactives: at the highest dose activity change, negative = inhibition, hits mostly inhibitors | 410,000 compounds, 0.13% hits | AID 624418;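 also: loss of luciferase light is scored as toxicity; potency is read from the fitted curve at half-maximal effect; % is scaled to controls: 0 for no effect and ±100 for the full control effect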
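Step one: seed cells (200 cells/uL, DMEM with 10% Nu serum, 1% pen-strep). Step two: 12-hour incubation at 37 deg C. Step three: pin 23 nL compound, incubate 24 hr. Step four: add luciferase reagent, read luminescence 12 min later.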
D3 antag – antagonists of human D3 dopamine receptor; P35462; AID 652054; max response, negative = inhibition, %; 360,000 compounds, 2.5% hits; D3R cells, DiscoveRx beta-arrestin luminescence, antagonist mode; active compounds read low; in the data active = max response below about -50%; inconclusive = no clear call, values can overlap the other calls; also: % is scaled to controls: 0 for no effect and ±100 for the full control effect
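Cells plated overnight at 1500 cells/well, then exposed to library compounds with dopamine controls for 90 minutes at 37 degrees C. DiscoveRx reagent added for 30–60 minutes at room temperature; luminescence read, quantitative HTS format.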
DRD3 agonist – agonists of human D3 dopamine receptor; max activation, %; D3R DiscoveRx beta-arrestin cells, luminescence, 90 min; 410,000 compounds, 0.58% hits; in the data active = max activation above about 30%; also: 0% is about no effect
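Agonist mode: compounds and dopamine controls were applied to plated cells for 90 min at 37 degrees C after an overnight attachment at 1500 cells/well. Luminescent read-out followed 30 - 60 minutes at room temperature with DiscoveRx detection reagent.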
GLP1R inv ag – inverse agonists of human GLP-1 receptor. P43220. HEK293 GLP-1R CRE-luciferase, luminescence, 24 h; GLP-1R form is constitutively active. Potency, µM (doses to about 38.3 µM), without a hit: top-dose activity change, negative = inhibition, hits mostly inhibitors. 410,000 compounds, 1.6% hits; also: potency is read from the fitted curve at half-maximal effect; % is scaled to controls: 0 for no effect and ±100 for the full control effect; nearly all actives have a fitted effect of over 55% in size
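Stable HEK293 clone (constitutively active GLP-1R + cAMP-response luciferase); 200 cells/uL plated, 12 h pre-culture, compound 24 hr, 37 deg C/5% CO2; detection reagent 12 min RT; luminescence.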
An asterisk follows results filed as active; u = inconclusive; x = not tested or not shown; [ ] = remark or other dose. Unless noted, calls follow the shape of the dose curve; as a rule, active = well fitted curve in the direction sought with a large enough effect; inconclusive = small, poorly fitted or top-dose-only effect, or another doubt; inactive = no such curve, though single readings can be large; an effect the other way counts as inactive or inconclusive.

SMILES	GLP-1R agonist	ClpP mod	HEK293 tox	D3 antag	DRD3 agonist	GLP1R inv ag
Nc1c(S(=O)(=O)c2ccccc2)c2nc3ccccc3nc2n1/N=C/c1ccco1	-16%	11µM*	10%	-21	4	7%
COc1cc([C@H]2c3[nH]c4ccccc4c3C[C@H]3C(=O)N4[C@@H](c5cc(OC)c(OC)c(OC)c5)c5[nH]c6ccccc6c5C[C@H]4C(=O)N23)cc(OC)c1OC	-3%	30%	-83%	0	-23	10µM*
COc1ccc(Cn2ccc3nc(C)c(C(=O)N4CCN(c5cc(C)ccc5C)CC4)cc3c2=O)cc1	x	-18%	-14%	x	4	u
CCN(CC)C(=O)Cn1c(=O)n(CCCCCC(=O)NCc2ccc(C)cc2)c(=O)c2sccc21	x	1%	1%	x	9	-15%
NC(CSC1(c2ccc(F)cc2)c2ccccc2-c2ccccc21)C(=O)O (stereo not drawn)	0%	3%	-3%	-1	3	u
O=C(NCCc1ccccc1Cl)c1ccc2c(c1)nc1n2CCCCC1	x	-1%	5%	x	2	13µM*
Cc1ccc2c(c1)Oc1ccc(NC(=O)CCl)cc1C(=O)N2	7%	x	u	u	1	11µM*
COc1ccc(OCC(=O)Nc2cc(-c3ccccc3F)nn2-c2ccccc2)cc1	x	-2%	-3%	x	-2	10%
Cc1ccc(C)c(OCCOCCN2CC(C)OC(C)C2)c1C (stereo not drawn)	11%	0%	0%	-75*	-5	0%
COc1cccc(/C=C/c2onc(C)c2S(=O)(=O)N2CCC(C(=O)N3CCC(C)CC3)CC2)c1	x	32µM*	-3%	x	3	12%
Cc1ccc(Nc2c(-c3ccc(N(C)C)cc3)nc3ccccn23)cc1	x	4%	3%	x	-15	3%
COc1ccc(-c2ccnc3nc(/N=C/N(C)C)nn23)cc1	4%	x	10%	-3	-2	32%
CCCSc1nc2sc3c(c2c(=O)n1CC)CC(C)(C)OC3	20%	x	-13%	21	4	10µM*
O=C(C[n+]1cc(-c2ccc(Br)cc2)n2c1CCCCC2)c1ccccc1	7%	x	-2%	-24	-13	-14%
Cc1cccc2c1Sc1ccc(Cl)cc1CC2N1CCNCC1 (stereo not drawn)	-14%	0%	u	-53*	-17	u
Cc1cccc(CNC(=O)Cn2nc(C)n3c(cc4cc(F)ccc43)c2=O)c1	x	u	1%	x	2	-5%
C/C=C/c1c(F)c(F)c(Oc2ccc(C(=O)O)cc2)c(F)c1F	-1%	1%	8%	-12	31*	0%
COc1ccc(N(C)C(=O)c2cc3c(Cl)nc4ccccc4c3s2)cc1	7%	-1%	21%	15	66*	113%
C=C1CC(COc2cc(=O)oc3ccccc23)(c2ccccc2)OC1=O (stereo not drawn)	-1%	-18%	u	-114*	-15	u
CCOC(=O)CCC(=O)Nc1ccc(S(=O)(=O)N2CCc3ccccc32)cc1	-3%	3%	7%	10	-4	9%
Cc1cc(=O)c(C(=O)O)cn1Nc1ccc(Cl)cc1	-12%	-1%	-9%	-53*	2	0%
Clc1nssc1=Nc1ccc(Br)cc1	-8%	0%	1%[0.307 µM]	5	5	-2%[0.307 µM]
O=C(NNc1cc(Cl)cc(Cl)c1)c1sccc1Cl	x	1%	x	x	x	x
COc1c(OC)c(O)c2c(=O)c(O)c(-c3ccccc3)oc2c1OC	-3%	0%	-14%	-18	-3	u
COc1ccc(OC)c(NC(=O)NCCN2CCN(c3ccccc3)CC2)c1	1%	0%	-12%	-67*	5	u
SMILES	GLP-1R agonist	ClpP mod	HEK293 tox	D3 antag	DRD3 agonist	GLP1R inv ag
Cc1ccc(C(=O)CC2(O)C(=O)N(CCc3ccccc3)c3ccc(Br)cc32)o1 (stereo not drawn)	2%	-5%	-30%	-1	-7	7.9µM*
CC(C)Oc1ccc(C(=O)CCN2CCCCC2)cc1	-5%	-1%	-5%	-78*	-5	2%
CC(=O)c1cccc(NC(=O)CSc2ncc3c(n2)-c2cc(Cl)ccc2N(Cc2ccccc2)S3(=O)=O)c1	x	4%	3%	x	-6	-1%
CCOc1ccc(C(=O)NCCc2sc(-c3ccc(F)cc3)nc2C)cc1	x	25µM*	1%	x	5	-16%
CC(C)(C)c1ccc(OCC(=O)O/N=C(\N)c2ccncc2)cc1	28%	16µM*	-3%	7	6	u
COc1ccc(S(=O)(=O)Nc2cc(Cl)ccc2OC)cc1	-2%	1%	-26%	-2	-2	1.4µM*
CCCc1cc(NCCCCO)n2c(nc3ccccc32)c1C#N	10%	20%	166%	9	4	4%
COc1ccc(OCCCNCCc2ccccc2)cc1	10%	x	3%	-52*	-27	7%
CCCOC(=O)c1c(NC(=O)C2c3ccccc3Oc3ccccc32)sc2c1CCC(C)C2 (stereo not drawn)	x	-15%	7%	x	-7	-6%
Cc1ccc(NC(=O)C2CCCN(c3ncnc4c3nc3n4CCCCC3)C2)cc1F (stereo not drawn)	x	1%	3%	x	-12	3.5µM*
Cc1ccc(S(=O)(=O)N2CCCN(c3nc4cc(C)ccc4cc3C#N)CC2)cc1	2%	u	74%	5	-4	0%
CCN(CC)S(=O)(=O)c1nnc(NC(=O)COc2ccc(C)cc2)s1	x	-3%	1%	x	-6	2%
O=S(=O)(NCCc1nnc2ccc(SCc3c(F)cccc3Cl)nn12)c1ccccc1	x	-19%	-12%	x	9	19%
